The values below come from the supplement of paper PMC5407854, “Inhibitor of ppGalNAc-T3-mediated O-glycosylation blocks cancer cell invasiveness and lowers FGF23 levels” (eLife, 2017).

In all, about 1,700 compounds were measured (“T2 sensor activation Q score (MG/GFP ratio z-score vs DMSO controls)”: median about 0.3, highest 2% from about 1.9 on). Shown is part of a subset that was picked to be rich in the highest values.

In the assay the test system is ppGalNAc-T2 sensor. Put plainly: T2 sensor activation Q score (MG/GFP ratio z-score vs DMSO controls) (SD units); higher = more sensor activation (inhibition of ppGalNAc-T2 glycosylation). The settings on record: HEK293 sensor cells; 10 µM; 6 h. How it is done:
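Cells were treated with compound at 10 uM for 6 h, then MG/GFP ratio was read by flow cytometry (10,000 cells per well, duplicate wells). Q = (R - R_neg)/SD_neg relative to DMSO vehicle controls; the signal rises when the glycosyltransferase is inhibited.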
With `O=C(c1ccccc1)c1ccccc1C(=O)c1ccccc1`, the “T2 sensor activation Q score” value turned out to be 0.65.

In the case of `CC1=NCC(C)c2ccccc21` (stereo not drawn), the “T2 sensor activation Q score” value was 3.25.

As to `CC(C)=NNc1ncnc2nc[nH]c12`, the “T2 sensor activation Q score” value came to 1.25.

For the molecule `CC(=O)OCC1OC(COC(C)=O)(c2ccc(C)cc2)C(OC(C)=O)C1OC(C)=O` (stereo not drawn), the “T2 sensor activation Q score” value was 0.15.

As to `Cc1cccc2cc3cccc(C)c3nc12`, the “T2 sensor activation Q score” value turned out to be 0.3.

As to `CN(C)c1ccc2c(c1)Sc1cc(N(C)C)ccc1N2C(=O)c1ccccc1`, the “T2 sensor activation Q score” value was found to be 2.55.

As to `O=C1Cc2cccc(=O)c(O)c2C(=O)O1`, the “T2 sensor activation Q score” value turned out to be 0.1.

As to `Nc1o[nH]c(=O)c1C1CCCCC1`, the “T2 sensor activation Q score” value turned out to be -0.8.

On to `Clc1nnc(NC2CCCCC2)c(Cl)c1Cl`, for which the “T2 sensor activation Q score” value is 0.15.

With `CCOC(=O)c1csc(-c2ccc(COC(=O)c3ccccc3)o2)n1`, the “T2 sensor activation Q score” value was -1.

Turning to `C(COC1CC2CC1C1C2CC2OC21)OC1CC2CC1C1C2CC2OC21` (stereo not drawn), the “T2 sensor activation Q score” value was 0.15.

Regarding `N#Cc1nnn(-c2ccc(Cl)cc2)c1N`, the “T2 sensor activation Q score” value stood at 1.

Regarding `c1ccc(NN(Cc2ccncc2)c2ccccc2)cc1`, the “T2 sensor activation Q score” value was 0.95.

In the case of `Cc1ccc(C#CC(C)(O)C(C)(C)C)cn1` (stereo not drawn), the “T2 sensor activation Q score” value was -0.05.

Take `Cc1cc(=O)oc2cc(OS(C)(=O)=O)ccc12`: the “T2 sensor activation Q score” value turned out to be 1.2.

In the case of `COc1ccc2c(c1)CCCN2C(N)=Nc1ccc(Cl)cc1`, the “T2 sensor activation Q score” value amounted to 1.25.

Take `O=c1nc(Oc2ccccc2)nc2ncccn12`: the “T2 sensor activation Q score” value amounted to 1.9.

Take `C[C@]12CC[C@H](O)CC1=CC[C@@H]1[C@@H]2CC[C@]2(C)c3[nH]ncc3C[C@@H]12`: the “T2 sensor activation Q score” value worked out at 0.2.

Take `CCC1=C[C@@H]2CN(C1)Cc1c([nH]c3ccccc13)[C@@](C(=O)OC)(c1cc3c(cc1OC)N(C)[C@H]1[C@@](O)(C(=O)OC)[C@H](OC(C)=O)[C@]4(CC)C=CCN5CC[C@]31[C@@H]54)C2`: the “T2 sensor activation Q score” value was 1.1.

With `c1coc(CNc2ncnc3[nH]ncc23)c1`, the “T2 sensor activation Q score” value is 0.7.

Turning to `CCSc1nc(O)cc(=O)[nH]1`, the “T2 sensor activation Q score” value was determined as -0.9.

For `CCOP(=O)(OCC)/C(C#N)=C/c1ccc(-c2ccc(F)cc2F)o1`, the “T2 sensor activation Q score” value was determined as -0.9.

Turning to `O=C(c1ccccc1)C1N=NCC1c1ccc(Cl)cc1` (stereo not drawn), the “T2 sensor activation Q score” value was 0.05.

For `CN(C)c1ccc(/C=N\NC(=O)c2cnc3ccccc3c2)cc1`, the “T2 sensor activation Q score” value came out at -0.3.

Regarding `C(=N\Nc1nnn(Cc2ccccc2)n1)/c1ccccc1`, the “T2 sensor activation Q score” value was 0.5.

Regarding `Cc1ccc(NC(=O)NNC(=O)CSC2CCc3ccccc32)c(C)c1` (stereo not drawn), the “T2 sensor activation Q score” value amounted to -1.2.

Regarding `CCCCCOc1ccc(N2C(=O)C(C)CNC2=S)cc1` (stereo not drawn), the “T2 sensor activation Q score” value is 0.7.

In the case of `S=c1nc[nH]c2c1ncn2C1CCCC1`, the “T2 sensor activation Q score” value was 1.4.

With `Oc1ccc2ccccc2c1N=Nc1ccc(F)cc1`, the “T2 sensor activation Q score” value turned out to be 0.05.

In the case of `CSc1ncc2[nH]c(C(O)c3ccccc3)nc2n1` (stereo not drawn), the “T2 sensor activation Q score” value was -0.45.

Consider `CCOP(=O)(OCC)/C(C#N)=C/c1c[nH]c2ccccc12`, for which the “T2 sensor activation Q score” value worked out at -0.2.

In the case of `COC(=O)c1ccc(Cn2cnc3c(Cl)ncnc32)cc1`, the “T2 sensor activation Q score” value worked out at 1.6.

In the case of `FC(F)(F)c1cccc(OCC2CNC(=S)O2)c1` (stereo not drawn), the “T2 sensor activation Q score” value is 0.65.

On to `COC(=O)C[C@](O)(CCCC(C)(C)O)C(=O)O[C@@H]1C(OC)=C[C@]23CCCN2CCc2cc4c(cc2[C@H]13)OCO4`, for which the “T2 sensor activation Q score” value turned out to be 4.5.

For `C=C(C)C(=O)Oc1ccc(N=Nc2ccc(C)cc2)ccc1=O`, the “T2 sensor activation Q score” value is 1.1.

Consider `CCOC(=O)C(=O)C1C(=O)Nc2ccccc21` (stereo not drawn), for which the “T2 sensor activation Q score” value is 1.15.

Take `NC(=S)N/N=C\c1cc(-c2cccc(N)c2)ccn1`: the “T2 sensor activation Q score” value was 0.

Turning to `Cn1c(=O)c2c(nc(Cc3ccccc3)n2C)n(C)c1=O`, the “T2 sensor activation Q score” value came out at 1.35.

With `Nc1nc(SCc2ccccn2)c2ncn(C3OC(CO)C(O)C3O)c2n1` (stereo not drawn), the “T2 sensor activation Q score” value was determined as -0.15.

On to `COCC(=O)Oc1cc(-c2ccc(C)cc2C)c(OC(=O)COC)c(-c2ccc(C)cc2C)c1`, for which the “T2 sensor activation Q score” value was 0.9.

For `OC(c1cc(-c2ccc(C(F)(F)F)cc2)nc(C(F)(F)F)c1)C1CCCCN1` (stereo not drawn), the “T2 sensor activation Q score” value was 0.5.

For the molecule `CN(C)c1nc(Cl)nc2c1nc(Cl)n2C1CCCCO1` (stereo not drawn), the “T2 sensor activation Q score” value is 1.4.

Take `O=C(c1ccccc1)c1ccc(Sc2ccc([N+](=O)[O-])cc2)cc1`: the “T2 sensor activation Q score” value turned out to be 7.7.

With `N#CCCCCN1CCCC1`, the “T2 sensor activation Q score” value is -0.65.

On to `Cc1nc(SCC(=O)O)n[nH]1`, for which the “T2 sensor activation Q score” value amounted to -1.55.

Take `O=C(O)c1cc(O)ccc1N=Nc1ccccc1`: the “T2 sensor activation Q score” value amounted to 1.55.

Consider `CN1CCC=C(C(=O)N2c3ccccc3Sc3ccc(Cl)cc32)C1`, for which the “T2 sensor activation Q score” value is 0.25.

For the molecule `O=[N+]([O-])c1c(N2CCN(CCO)CC2)nc2ccccn12`, the “T2 sensor activation Q score” value was 0.7.

For `Cc1cnc2c(N)cc(C)c(C)c2c1`, the “T2 sensor activation Q score” value came to 1.15.

On to `CCN(CC)CCN1c2ccccc2Sc2ccc3ccccc3c21`, for which the “T2 sensor activation Q score” value stood at -0.8.

For the molecule `CC1(C)c2ccccc2-c2nc3ccccc3cc2C1O` (stereo not drawn), the “T2 sensor activation Q score” value was -0.95.

In the case of `O=C(O)/C=C/C(=O)N1Cc2cc3ccccc3nc2C1`, the “T2 sensor activation Q score” value is -0.3.

As for `O=C1c2ccccc2C(=Cc2cccnc2)c2ccccc21`, the “T2 sensor activation Q score” value was 0.2.

Consider `Oc1ccc(Cc2ccccc2Cl)c(O)c1`, for which the “T2 sensor activation Q score” value is 1.95.

`CC(=O)Nc1ccc(OC(=O)Oc2ccc(NC(C)=O)cc2)cc1`: the “T2 sensor activation Q score” value was determined as 1.2.

For the molecule `Nc1n[nH]c(CO)n1`, the “T2 sensor activation Q score” value stood at 1.95.

Regarding `C#CCSc1n[nH]c(-c2ccco2)n1`, the “T2 sensor activation Q score” value is 1.7.

In the case of `COc1cc2c(cc1OC)C(=O)Cc1ccc3c(c1CN(C)CC2)OCO3`, the “T2 sensor activation Q score” value is 1.1.

In the case of `O=c1ccc(Cl)n[nH]1`, the “T2 sensor activation Q score” value came out at 1.45.

As for `CC(=O)c1c(O)c(C)c(O)c2c1OC1=CC(=O)/C(=C(/C)N)C(=O)C12C` (stereo not drawn), the “T2 sensor activation Q score” value worked out at -1.2.

Take `CCOc1ccc(/C=C2\CCc3ccccc3C2=O)cc1`: the “T2 sensor activation Q score” value worked out at 0.5.

As for `O=[N+]([O-])c1cccc(/C=C/c2ccccn2)c1`, the “T2 sensor activation Q score” value was -1.2.

`NC(=O)C1=C(N)c2ccccc2C1c1ccccc1` (stereo not drawn): the “T2 sensor activation Q score” value came to 1.4.
